# In all, about 320,000 compounds went through this assay and about 3,300 (1%) were called active. The sample holds actives, similar compounds and a random draw of the others, so the mix is not that of the screen. A number with no mark means an inactive call.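 The calls were made as follows: active = every valid replicate shows activation above 250% relative to neutral control wells; inactive = the rest, any valid replicate at or below 250%.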
# Assay: yeast Mot1-301 growth rescue at high temperature, primary screen, SUMOylation pathway inhibitor project, S. cerevisiae, ATP luminescence, 38.5C (AID 2716);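 also: OY570 slx delta 5 strain wells were the positive control but not used for scaling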
# Details: S. cerevisiae Mot1-301 growth rescue, at 18.8 µM, active compounds read high, percent above DMSO median, 100 means doubled
row,Compound,growth rescue
1,COCCCN1C(=O)c2ccc(C(=O)Nc3ccc(OC)cc3OC)cc2C1=O,994% (active)
2,CCCCC1=CC2=CC(=O)C(C)(OC(=O)CC)C(=O)C2=CN1CCCOC(C)C (stereo not drawn),499% (active)
3,O=C(Nc1ccccc1F)c1ccc2c(c1)OCO2,3.63%
4,O=C1OCC2=C1C(c1ccccc1)CC(=O)N2c1cccc(F)c1 (stereo not drawn),4.11%
5,CCC1(CC)NC(=O)N(CC(=O)OCC(=O)Nc2ccc(C(F)(F)F)cc2)C1=O,154%
6,Cc1ccc(S(=O)(=O)CCC(=O)OCC(=O)N(C)C2CCS(=O)(=O)C2)cc1 (stereo not drawn),366% (active)
7,CCn1c(=N)c(C(=O)NCCCOC)cc2c(=O)n3cccc(C)c3nc21,327% (active)
8,Cc1ccc(/C=N/NC(=O)c2sccc2OCc2ccc(F)cc2)cc1,17.9%
9,CCc1cc(-c2nnc(SCC(=O)NC3CC3)n2C)cs1,-5.06%
10,CSc1nc(N(C)NC(=O)c2cccc(C)c2)c2ccccc2n1,-1.55%
11,CCCC(=O)Nc1nc2ccc(NC(=O)c3c(F)c(F)c(OC)c(F)c3F)cc2s1,-0.657%
12,COc1ccc(Cl)cc1NC(=O)Cn1nc(-c2ccc(C)cc2)n(C)c1=S,283%
13,O=C(CN1C(=O)NC2(CCCC2)C1=O)Nc1ccc(F)c(F)c1F,-3.83%
14,COc1ccnc2c1c(=O)n(Cc1cccc(F)c1)c(=O)n2C,95.4%
15,Cn1cc([N+](=O)[O-])c(C(=O)Nc2ccc3c(c2)OCCO3)n1,-2.5%
16,Cc1ccc(N2C(=O)CC(Sc3ncn[nH]3)C2=O)cc1 (stereo not drawn),287% (active)
17,CC1(C)S[C@@H]2[C@H](NC(=O)COc3ccccc3)C(=O)N2C1C(=O)OCc1ccccc1 (stereo partly drawn),343% (active)
18,CCCc1cc(=O)oc2c(C)c(OCC(=O)N3CCC(C(=O)O)CC3)ccc12,10.4%
19,O=C1CC(Sc2ncn[nH]2)C(=O)N1c1ccccc1 (stereo not drawn),-26.4%
20,O=C(COC(=O)c1ccccc1O)NCc1ccco1,0.0433%
21,COc1ccccc1-c1nn(Cc2ccccc2)cc1C(=O)N1CCN(c2ncccn2)CC1,-5.43%
22,Cc1ccc(S(=O)(=O)N2[C@@H](c3ccc(Br)cc3)C(C(=O)O)=C[C@H]2CC2CCCC2)cc1,800% (active)
23,COc1c(C)cc(C(=O)C2CCCN(S(=O)(=O)c3c(C)noc3C)C2)cc1C (stereo not drawn),-5.92%
24,O=C(/C=C/c1ccco1)NC(=S)N1CCCCC1,-4.55%

row,Compound,growth rescue
1,COc1ccc(C)cc1N(C(=O)Cn1nnc(-c2ccc(C)o2)n1)C(C(=O)NC1CCCC1)c1ccncc1 (stereo not drawn),-11.2%
2,Cc1cccc(OCC(=O)NCCNC(=O)c2cccnc2)c1,220%
3,COc1ccccc1/C=C/C(=O)NC1CC2CCC1C2 (stereo not drawn),-19.4%
4,COc1ccccc1-c1c(C#N)c(N)nc2c1CCC2,-0.44%
5,CCCCCCCCCCCCN1[C@@H](CC(C)=O)c2cc(F)cc(F)c2S1(=O)=O,-17.6%
6,CCOc1cc(/C=N/O)cc(Br)c1OC,341% (active)
7,COc1ccc(C(=O)COC(=O)Cn2cnc3c2c(=O)n(C)c(=O)n3C)c(OC)c1,-7.8%
8,CCCCCc1c(C)nc(N2CCN(Cc3ccc4c(c3)OCO4)CC2)[nH]c1=O,-20.3%
9,O=C(c1cccc(F)c1)N1CCC(O)(c2cccnc2)CC1,16%
10,Cc1ccc(NC(=O)COC(=O)CN2CCCCCC2=O)c(C)c1,2.83%
11,COC(=O)c1sccc1NC(=O)CC1C(=O)NCCN1C(=O)Nc1ccc(F)cc1F (stereo not drawn),848% (active)
12,Nc1nc(COC(=O)CCC(=O)c2ccc(Cl)cc2)nc(Nc2ccccc2)n1,18.5%
13,C/C(CC(=O)NC(C)c1ccccc1)=N\NC(N)=S (stereo not drawn),317% (active)
14,CC1CC(C)CN(C(=O)CCNC(=O)Cn2cnc3ccccc3c2=O)C1 (stereo not drawn),0.101%
15,Cc1ccc(S(=O)(=O)NC(=O)N2CCCN(Cc3ccc(F)cc3)CC2)cc1,290%
16,COc1ccc(S(=O)(=O)N2CCOC2CNC(=O)C(=O)NCc2ccncc2)cc1C (stereo not drawn),392% (active)
17,C=CCC(Nc1ccccc1)c1cccc(OC)c1OC (stereo not drawn),-16.1%
18,Cc1ccc(S(=O)(=O)CCC(=O)OCc2ccccc2)cc1,-4.25%
19,Cc1ccc(SCC(=O)NC(=O)NCc2ccco2)c(C)c1,-8.85%
20,O=C(OCC(=O)N1CCc2ccccc21)C1CCCN1S(=O)(=O)c1ccc(Cl)cc1 (stereo not drawn),4.88%
21,CCOC(=O)C1(Cc2cccc(OC)c2)CCN(C(C)COC)CC1 (stereo not drawn),9.8%
22,CCc1ccc(S(=O)(=O)N/N=C\c2ccc([N+](=O)[O-])o2)cc1,-9.87%
23,FC(F)(F)c1cccc(NC(=S)Nc2cccc(Cl)c2)c1,2.73%
24,CC(C)c1cc(C(=O)N/N=C/C(Br)=C/c2ccccc2)n[nH]1,457% (active)

row,Compound,growth rescue
1,Cc1nc2sc(C(c3ccco3)N3CCOCC3)c(O)n2n1 (stereo not drawn),853% (active)
2,Cc1nn(Cc2ccccc2)c(C)c1NS(=O)(=O)c1ccccc1,0.754%
3,Cc1c(NC(=O)c2c([N+](=O)[O-])cnn2C)c(=O)n(-c2ccccc2)n1C,0.562%
4,N#Cc1c(-c2ccccc2)nc(SCc2ccc([N+](=O)[O-])cc2)[nH]c1=O,10.6%
5,Cn1c(=O)c2ccccc2n(CC(=O)Nc2ccc3c(c2)OCCO3)c1=O,0.839%
6,CC(OC(=O)c1ccc(Cl)cc1O)C(=O)NCCC1=CCCCC1 (stereo not drawn),17.1%
7,Cc1ccc(-c2cn3cc([N+](=O)[O-])ccc3n2)cc1,25%
8,O=c1c2cc([N+](=O)[O-])ccc2nc2n1CCC2,12%
9,COc1ccccc1C(=O)NCC(=O)OCC(=O)Nc1nnc(-c2ccccc2)o1,0.619%
10,NNC(=O)CNC(c1ccccc1)c1cc(Cl)ccc1NC(=O)c1ccccc1 (stereo not drawn),-0.491%
11,O=C(O)C1C2C=CC(C2)C1C(=O)NCc1ccccc1 (stereo not drawn),-11%
12,O=c1c2ccccc2nc(CSc2nnnn2-c2ccccc2)n1-c1ccccc1,1010% (active)
13,CCN(CC)C(=O)CSc1nnc(CNc2ccc(F)cc2)n1Cc1ccco1,543% (active)
14,CCc1ccccc1S(=O)(=O)Cc1ccc(C(=O)NCCc2ccccc2)o1,-2.78%
15,Cc1ccc(N(C(=O)Cc2cccs2)C(C(=O)NCC2CCCO2)c2ccncc2)cc1 (stereo not drawn),5.34%
16,CCN(C(=O)COC(=O)Cc1c(F)cccc1Cl)c1c(N)n(Cc2ccccc2)c(=O)[nH]c1=O,-1.24%
17,O=C(COc1ccccc1[N+](=O)[O-])NC1CC1,1.86%
18,CCOc1ccc(C(C)C)cc1S(=O)(=O)n1nc(C)cc1C,-14.9%
19,Nc1c(N(CCCO)C(=O)C2CCCC2)c(=O)[nH]c(=O)n1Cc1ccccc1,103%
20,Clc1ccc(Nc2ccc3ccccc3n2)cc1,30.7%
21,COc1cc(-c2nc(S(=O)(=O)c3ccc(Cl)cc3)c(N(C)C)o2)cc(OC)c1OC,9.48%
22,CC1=CC(=O)C=CC1(C)C(Cl)(Cl)Cl (stereo not drawn),385% (active)
23,CCOc1ccc2nc(N(CCCN(C)C)C(=O)c3ccc(C(=O)c4ccccc4)cc3)sc2c1,1.2%
24,CCCc1c(C(=O)N/N=C(\C)CCc2ccc(OC)cc2)nnn1-c1nonc1N,3.62%

row,Compound,growth rescue
1,CCOc1c(OC)cccc1C(=O)NCC1(c2ccccc2)CCCC1,1.09%
2,O=C(NCC1CCCO1)c1cc2c(s1)CCCC2 (stereo not drawn),-9.49%
3,Cc1nc(SCC(=O)NC2CCCC2)[nH]c(=O)c1C,4.8%
4,COc1cc(/C(=C/c2ccccc2)c2ccccc2)c2c(c1)oc1ccccc12,1.69%
5,Cn1c(C(=O)NCCCN2CCN(c3cccc(Cl)c3)CC2)cc2c(=O)n(C)c3ccccc3c21,-12.4%
6,Cc1ccc(NC(=O)CSc2nnc(CNC(=O)c3ccccc3F)o2)cc1,3.58%
7,Cc1cccc(C)c1NC(=O)CN(C)C(=O)CCC(=O)c1ccccc1,-17.7%
8,Cc1cc(OC(C)C(=O)Nc2ccc(S(=O)(=O)Nc3onc(C)c3C)cc2)cc(C)c1Cl (stereo not drawn),-7.5%
9,CN1CCN(S(=O)(=O)c2cccc(C(=O)Nc3cccc(S(N)(=O)=O)c3)c2)CC1,-8.57%
10,O=C(CNS(=O)(=O)c1ccc2c(c1)OCCCO2)N1CCN(c2ccc(F)cc2)CC1,10.2%
11,CC12CN(NC(=O)c3ccc(Cl)cc3)C3(C#N)CC1CCC23C (stereo not drawn),42.1%
12,COc1cccc(CN(C)CC(=O)NCc2ccccc2Cl)c1OC,10.7%
13,CCc1ccccc1NC(=O)CN(C)S(=O)(=O)c1ccc2c(c1)c(=O)n(C)c(=O)n2C,30%
14,O=C(NCc1ccccc1Cl)c1ccc2c(=O)n(CC3CCCO3)c(=S)[nH]c2c1 (stereo not drawn),-7.73%
15,COc1ccc(CCNC(=O)/C(C#N)=C2\N=C(NC(=O)c3cccs3)c3ccccc32)cc1,-22.6%
16,Cn1c(=O)n(C)c2cc(C(=O)Nc3ccc(Br)cc3)ccc21,15%
17,COc1ccc(OC)c(NC(=O)CSc2nc(-c3ccccc3)cc(=O)[nH]2)c1,371%
18,Cn1cncc1C#Cc1c(-c2ccsc2)sc2ccccc12,17.7%
19,CCC(=C/c1sc2ccc3ccccc3c2[n+]1C)/C=C1\Sc2ccc3ccccc3c2N1C,6.07%
20,C=CCC(NCCCO)c1cccc(OC)c1OC (stereo not drawn),1100% (active)
21,CCC(CC)C(=O)Nc1ccc(S(=O)(=O)Nc2nccs2)cc1,441% (active)

# — PubChem BioAssay AID2716 (Broad Institute, 2010)
